We go through 13 compounds from PubChem BioAssay (Tox21).

Unmarked numbers belong to inactive results. Inconclusive results are not listed. Active and inactive are the calls of the source. Unless noted, calls follow the shape of the dose curve; as a rule, active = well fitted curve in the direction sought with a large enough effect in the repeat runs; inconclusive = weak or mixed curves; inactive = no such curve, though single readings can be large; an effect the other way counts as inactive or inconclusive.

A short description of experiment [1]: qHTS assay to test for compound auto fluorescence at 535 nm (green) in HEK293 cells (AID 720680).
Experiment [2] in a line: qHTS assay to test for compound auto fluorescence at 460 nm (blue) in HEK293 cell free culture (AID 720681). An outline of the steps: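 Blue fluorescence (Ex 405/Em 460 nm, triamterene-equivalent) was read immediately after pin transfer of compound or DMSO into medium (DMEM, 10% FBS) without cells.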
Experiment [3] in a line: qHTS assay to test for compound auto fluorescence at 535 nm (green) in HEK293 cell free culture (AID 720682). The method, boiled down:
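Compounds were pin-transferred into cell-free DMEM with 10% FBS, and green fluorescence was read at excitation 485 nm and emission 535 nm. Intensities were expressed as fluorescein-equivalent values.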
Background: qHTS replaces the single test concentration by a dilution series.

A short description of experiment [4]: qHTS assay to test for compound auto fluorescence at 590 nm (red) in HEK293 cell free culture (AID 720683). An outline of the steps:
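Red-channel autofluorescence of compounds in culture medium (DMEM, 10% FBS), no cells, measured at 540/590 nm. Rose Bengal sodium is the reference fluorophore for equivalence.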

A short description of experiment [5]: qHTS assay to test for compound auto fluorescence at 590 nm (red) in HepG2 cell free culture (AID 720684). An outline of the steps:
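No cells present: MEM + 10% FBS only. Compound pinned in, red label read (540/590 nm). Activity = fluorescence equivalent to Rose Bengal sodium.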

A short description of experiment [6]: qHTS assay to test for compound auto fluorescence at 460 nm (blue) in HepG2 cell free culture (AID 720685). An outline of the steps:
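Cell-free plates of MEM plus 10% FBS received 23 nL compound or DMSO vehicle; blue-channel (405/460 nm) intensity scored against triamterene as reference fluorophore.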

A short description of experiment [7]: qHTS assay to test for compound auto fluorescence at 535 nm (green) in HepG2 cell free culture (AID 720686).
Experiment [8] in a line: qHTS assay to test for compound auto fluorescence at 460 nm (blue) in HepG2 cells (AID 720687). The method, boiled down: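 Blue-channel autofluorescence (Ex/Em 405/460 nm, triamterene-equivalent) was measured after 1 hr compound exposure at 37 C, 5% CO2. Cells were HepG2, plated overnight at 37 C in MEM plus 10% FBS.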
Experiment [9] addresses Glucocorticoid receptor (Homo sapiens) (UniProt P04150). The experiment is described as follows: qHTS assay to identify small molecule agonists of the glucocorticoid receptor (GR) signaling pathway (AID 720691; active = well fitted activation curve with a large enough effect in the signal ratio in the repeat runs, not every such curve was filed as active; the % refers to the signal ratio). The method, boiled down:
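Steps: seed GR-bla HeLa cells, incubate 4 h at 37 C/5% CO2; pin-transfer DMSO-dissolved compounds; incubate 18 h at 37 C; add LiveBLAzer B/G FRET substrate; after 2 h at room temperature, measure fluorescence.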

Experiment [10] shares this target. The experiment is described as follows: qHTS assay to identify small molecule antagonists of the glucocorticoid receptor (GR) signaling pathway (AID 720692; active = well fitted inhibition curve with a large enough effect in the signal ratio in the repeat runs, not every such curve was filed as active; the % refers to the signal ratio). An outline of the steps:
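Antagonism was scored as loss of dexamethasone-driven (5 nM final) reporter signal in HeLa cells bearing a glucocorticoid response element–beta-lactamase construct, after 18 h compound exposure at 37 C and 2 h FRET substrate loading.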

Experiment [11] in a line: qHTS assay for identifying genotoxic compounds that show differential cytotoxicity against isogenic chicken DT40 cell lines with known DNA damage response pathways - wild type cell line (AID 743012). Also: nearly all actives have a fitted effect of over 60% in size. Also: potency is read from the fitted curve at half-maximal effect. An outline of the steps:
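Cytotoxicity in repair-proficient parental chicken DT40 cells serves as the comparator for Rad54/Ku70- and Rev3-deficient lines. Cells were exposed to compounds for 40 h at 37 C/5% CO2, and ATP-based luminescence (CellTiter-Glo) measured viability.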

Experiment [12] in a line: qHTS assay to identify small molecule antagonists of the androgen receptor (AR) signaling pathway - cell viability counter screen (AID 743033; also: nearly all actives have a fitted effect of over 45% in size).
Experiment [13] deals with Androgen receptor (Homo sapiens) (UniProt P10275). Put plainly: qHTS assay to identify small molecule antagonists of the androgen receptor (AR) signaling pathway (AID 743035; active = well fitted inhibition curve with a large enough effect in the signal ratio in the repeat runs, not every such curve was filed as active; the % refers to the signal ratio). The method, boiled down:
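Steps: seed AR-UAS-bla GripTite HEK293 cells, incubate 4 h at 37C; pin in test compound, then add agonist R1881; incubate 16 h at 37C; add LiveBLAzer B/G FRET substrate, 2 h at room temperature; read fluorescence.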

The target is the same in experiment [14]. The experiment is described as follows: qHTS assay to identify small molecule agonists of the androgen receptor (AR) signaling pathway (AID 743036; active = well fitted activation curve with a large enough effect in the signal ratio in the repeat runs, with a control signal flat, not every such curve was filed as active; the % refers to the signal ratio). The method, boiled down:
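Activation was read as beta-lactamase FRET signal from LiveBLAzer B/G substrate, added for 2 h at room temperature. Before that, GeneBLAzer AR-UAS-bla GripTite (HEK293) cells had 16 h compound exposure at 37C.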

Experiment [15] has the same target. The experiment is described as follows: qHTS assay to identify small molecule agonists of the androgen receptor (AR) signaling pathway using the MDA cell line (AID 743040; also: nearly all actives have a fitted effect of over 20% in size). The method, boiled down: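 Stable MMTV-luciferase reporter in MDA-kb2 cells; note the promoter carries GR as well as AR response elements. 16 h compound treatment, 37C, 0% CO2; ONE-Glo luminescence endpoint.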

Experiment [16] is described as follows: qHTS assay to identify small molecule antagonists of the androgen receptor (AR) signaling pathway using the MDA cell line - cell viability counter screen (AID 743041; also: nearly all actives have a fitted effect of over 45% in size). The method, boiled down: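 Using the breast carcinoma line MDA-kb2 AR-luc, test chemicals were co-incubated with R1881 for 16 h; CellTiter-Fluor reagent, added at 15.5 h, provided a fluorescence measure of live cells.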

The target in experiment [17] is Androgen receptor (Homo sapiens) (UniProt P10275). The experiment is described as follows: qHTS assay to identify small molecule antagonists of the androgen receptor (AR) signaling pathway using the MDA cell line (AID 743042; also: nearly all actives have a fitted effect of over 55% in size). The method, boiled down:
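Antagonist mode: compounds plus R1881 agonist added to MDA-kb2 AR-luc cells, incubated 16 h at 37C. Luciferase reporter luminescence quantified, with multiplexed CellTiter-Fluor readout for cell viability.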

Experiment [18] is described as follows: qHTS assay to identify small molecule antagonists of the glucocorticoid receptor (GR) signaling pathway - cell viability counter screen (AID 720693). Also: nearly all actives have a fitted effect of over 55% in size.
Experiment [19] can be described thus: qHTS assay for identifying genotoxic compounds that show differential cytotoxicity against isogenic chicken DT40 cell lines with known DNA damage response pathways - Rev3 mutant cell line (AID 743014). Also: nearly all actives have a fitted effect of over 55% in size. Also: potency is read from the fitted curve at half-maximal effect.
Experiment [20] is described as follows: qHTS assay for identifying genotoxic compounds that show differential cytotoxicity against isogenic chicken DT40 cell lines with known DNA damage response pathways - Rad54/Ku70 mutant cell line (AID 743015). Also: nearly all actives have a fitted effect of over 60% in size.
% is scaled to controls: 0 for no effect and ±100 for the full control effect.

Chain of Glucocorticoid receptor (Homo sapiens) (P04150 whole entry, looked up): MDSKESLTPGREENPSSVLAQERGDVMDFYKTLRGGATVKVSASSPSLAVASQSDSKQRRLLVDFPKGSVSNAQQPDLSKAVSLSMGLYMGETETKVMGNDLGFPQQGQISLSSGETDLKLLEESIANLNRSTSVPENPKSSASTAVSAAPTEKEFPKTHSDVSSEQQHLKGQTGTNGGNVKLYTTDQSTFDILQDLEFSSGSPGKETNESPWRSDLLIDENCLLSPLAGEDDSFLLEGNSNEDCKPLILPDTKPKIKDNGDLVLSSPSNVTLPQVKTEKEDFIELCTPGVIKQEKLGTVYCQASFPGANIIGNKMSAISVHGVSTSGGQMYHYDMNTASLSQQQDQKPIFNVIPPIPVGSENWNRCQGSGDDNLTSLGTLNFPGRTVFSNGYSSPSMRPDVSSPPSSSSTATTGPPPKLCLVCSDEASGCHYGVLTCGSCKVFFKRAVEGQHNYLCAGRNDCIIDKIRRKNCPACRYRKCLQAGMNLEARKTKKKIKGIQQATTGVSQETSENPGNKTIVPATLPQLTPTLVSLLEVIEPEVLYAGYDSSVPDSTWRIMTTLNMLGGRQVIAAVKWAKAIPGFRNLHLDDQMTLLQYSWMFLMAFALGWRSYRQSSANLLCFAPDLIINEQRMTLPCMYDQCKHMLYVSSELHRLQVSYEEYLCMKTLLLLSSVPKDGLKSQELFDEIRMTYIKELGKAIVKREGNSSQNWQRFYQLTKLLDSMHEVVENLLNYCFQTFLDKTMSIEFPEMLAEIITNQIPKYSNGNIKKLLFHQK
Chain of Androgen receptor (Homo sapiens) (P10275 whole entry, looked up): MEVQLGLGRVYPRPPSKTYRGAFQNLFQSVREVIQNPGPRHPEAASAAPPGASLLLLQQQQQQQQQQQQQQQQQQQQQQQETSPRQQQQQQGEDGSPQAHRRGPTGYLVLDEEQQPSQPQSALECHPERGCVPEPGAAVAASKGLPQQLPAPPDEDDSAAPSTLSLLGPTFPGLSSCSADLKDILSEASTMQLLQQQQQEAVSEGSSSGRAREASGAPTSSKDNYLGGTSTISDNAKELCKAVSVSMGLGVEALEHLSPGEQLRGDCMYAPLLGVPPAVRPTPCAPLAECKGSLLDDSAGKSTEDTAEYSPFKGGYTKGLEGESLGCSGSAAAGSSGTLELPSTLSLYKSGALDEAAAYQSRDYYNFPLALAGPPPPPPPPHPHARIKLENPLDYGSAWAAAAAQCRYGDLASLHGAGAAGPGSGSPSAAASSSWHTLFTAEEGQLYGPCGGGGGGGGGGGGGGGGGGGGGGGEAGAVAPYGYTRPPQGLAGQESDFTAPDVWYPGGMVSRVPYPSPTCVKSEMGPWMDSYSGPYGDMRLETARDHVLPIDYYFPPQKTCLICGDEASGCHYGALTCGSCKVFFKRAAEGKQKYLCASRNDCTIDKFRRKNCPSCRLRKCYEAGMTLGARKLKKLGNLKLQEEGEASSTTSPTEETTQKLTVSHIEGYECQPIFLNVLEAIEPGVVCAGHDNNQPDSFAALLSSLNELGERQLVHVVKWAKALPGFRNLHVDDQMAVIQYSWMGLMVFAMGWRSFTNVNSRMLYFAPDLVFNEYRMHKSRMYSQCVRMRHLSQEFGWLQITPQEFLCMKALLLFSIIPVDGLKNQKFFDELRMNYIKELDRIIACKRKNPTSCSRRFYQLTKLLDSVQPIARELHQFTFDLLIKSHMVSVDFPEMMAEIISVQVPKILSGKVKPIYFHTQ

As to `O=C1c2ccccc2C(=O)N1CCl`, the call in [1], in experiment [2], in experiment [3], in [4], in experiment [5] and in [6] was inactive. Further, the call in experiment [7], in [8], in experiment [10], in experiment [14] and in [15] was inactive. In addition, the Potency entry in [9], in [11], in [12], in experiment [13], in experiment [16] and in experiment [17] was “inactive” each time.

As to `CN(C)c1ccc(C=O)cc1`, the compound was called inactive in experiment [1], in experiment [2], in experiment [3], in experiment [4], in experiment [5] and in [6]. Besides, the result in experiment [7], in experiment [8] and in [18] was inactive. Moreover, the Potency result in experiment [9], in experiment [11], in experiment [19], in experiment [20], in experiment [12] and in experiment [16] was “inactive” in each case.

Consider `COc1cc(C(=S)N2CCOCC2)cc(OC)c1OC`, for which the compound was called inactive in [1], in [2], in [3], in experiment [4], in experiment [5] and in experiment [6]. The call in experiment [7], in [8] and in experiment [18] was inactive. In addition, the Potency entry in experiment [9], in experiment [11], in experiment [20], in experiment [12] and in [16] was “inactive” throughout.

As for `O=C(O)c1ccc(Cl)cc1Cl`, the outcome in experiment [1], in experiment [2], in experiment [3], in experiment [4], in experiment [5] and in [6] was inactive. The call in experiment [7], in experiment [8] and in experiment [18] was inactive. Moreover, the Potency result in experiment [9], in experiment [11], in experiment [19], in experiment [20], in [12] and in [16] was “inactive” each time.

Take `CC(C)CCCCOC(=O)c1ccccc1C(=O)OCCCCC(C)C`: the outcome in [1], in [2], in [3], in experiment [4], in [5] and in experiment [6] was inactive. Moreover, the compound was called inactive in [7], in experiment [8] and in experiment [18]. In addition, the Potency entry in experiment [9], in experiment [11], in experiment [19] and in [12] was “inactive” in each case.

Regarding `CC(=O)N[C@@H](CCC(=O)O)C(=O)O`, the outcome in [1], in experiment [2], in experiment [3], in [4], in experiment [5] and in experiment [6] was inactive. Further, the compound was classed as inactive in experiment [7], in experiment [8] and in [18]. The Potency result in experiment [9], in experiment [11], in [20], in [12] and in experiment [16] was “inactive” in each case.

With `CCCCCCCCCCl`, the outcome in experiment [1], in experiment [2], in experiment [3], in experiment [4], in [5] and in experiment [6] was inactive. Moreover, the outcome in experiment [7], in [8] and in experiment [18] was inactive. Also, the Potency entry in experiment [11], in experiment [19], in experiment [12] and in [16] was “inactive” throughout.

In the case of `O=C(CCN1CCN(CCO)CC1)N1c2ccccc2Sc2ccc(C(F)(F)F)cc21`, the call in [1], in experiment [2], in experiment [3], in [4], in [5] and in experiment [6] was inactive. The compound was classed as inactive in experiment [7], in experiment [8], in experiment [18], in [14] and in [15]. Besides, the Potency in [11] is 26.6 µM (active); in experiment [19], 29.8 µM (active). For the same compound, the Potency entry in experiment [12], in experiment [13], in experiment [16] and in [17] was “inactive” each time.

With `O=S(O)(O)=S`, in [1], the fluorescence, % of fluorescein was -0.0177% [at 3.72 µM]. The fluorescence, % of fluorescent control is -0.0004% [at 3.72 µM] in experiment [2], -0.356% [at 3.72 µM] in [4], -0.093% [at 3.72 µM] in experiment [6] and -0.0508% [at 3.72 µM] in experiment [8]. The activity change in experiment [3] was -0.0159% [at 3.72 µM]. In addition, in experiment [5], the fluorescence, % of Rose Bengal is -0.0109% [at 3.72 µM]. Moreover, the fluorescence, % of fluorescein control in experiment [7] is 0.0353% [at 3.72 µM]. Moreover, the viability change, negative = cytotoxic is -8.56% [at 7.04 µM] in experiment [18] and -5.99% [at 8.47 µM] in [16]. Also, the values for the activity change, negative = cytotoxicity in experiment [11], in experiment [20] and in experiment [12] were -4.81% [at 8.52 µM], -5.32% [at 8.55 µM] and 3.7% [at 7.04 µM], respectively. Also, in experiment [19], the activity, negative = cytotoxicity is 5.56% [at 8.53 µM].

Take `O=C(NCCN1CCOCC1)c1ccc(Cl)cc1`: the compound was classed as inactive in [1], in experiment [2], in experiment [3], in experiment [4], in experiment [5] and in experiment [6]. The call in [7], in experiment [8] and in [18] was inactive. The Potency result in [11], in experiment [19] and in experiment [12] was “inactive” each time.

Turning to `COc1nccnc1NS(=O)(=O)c1ccc(N)cc1`, the call in [1], in experiment [2], in [3], in experiment [4], in [5] and in experiment [6] was inactive. The compound was classed as inactive in [7], in [8], in experiment [18], in experiment [14] and in experiment [15]. The Potency result in [11], in [19], in [20], in [12] and in experiment [17] was “inactive” in each case.

On to `CC(S)C(=O)NCC(=O)O` (centres undefined), for which the outcome in experiment [1], in experiment [2], in [3], in [4], in [5] and in [6] was inactive. Besides, the outcome in experiment [7], in [8], in experiment [14] and in [15] was inactive. Further, the Potency result in [11], in [19], in experiment [20], in [12], in experiment [13] and in experiment [16] was “inactive” throughout. The Potency result in [17] was “inactive”.

With `OCCN(CCO)c1cccc(Cl)c1`, the outcome in experiment [1], in experiment [2], in [3], in experiment [4], in [5] and in experiment [6] was inactive. In addition, the outcome in experiment [7], in experiment [8], in experiment [14] and in experiment [15] was inactive. For the same compound, the Potency result in experiment [11], in experiment [19], in experiment [20], in experiment [12], in experiment [13] and in [16] was “inactive” in each case. In addition, in [17], the Potency result was “inactive”.
